Most compounds without a hit are left out; they make up all but 3.7% or so of the library.
VDR inh: vitamin D3 receptor (human) inhibition; VDR-SRC2-3 peptide fluorescence polarization, 2 h; Potency, µM, for the others: max response, negative = inhibition, usual class: inhibitors; actives 0.93% (n = 400,000); AID 504847; note: potency is the fitted concentration of half-maximal effect; % is set by controls: 0 for no effect and ±100 for the full control effect
Target sequence (P11473 whole entry, looked up): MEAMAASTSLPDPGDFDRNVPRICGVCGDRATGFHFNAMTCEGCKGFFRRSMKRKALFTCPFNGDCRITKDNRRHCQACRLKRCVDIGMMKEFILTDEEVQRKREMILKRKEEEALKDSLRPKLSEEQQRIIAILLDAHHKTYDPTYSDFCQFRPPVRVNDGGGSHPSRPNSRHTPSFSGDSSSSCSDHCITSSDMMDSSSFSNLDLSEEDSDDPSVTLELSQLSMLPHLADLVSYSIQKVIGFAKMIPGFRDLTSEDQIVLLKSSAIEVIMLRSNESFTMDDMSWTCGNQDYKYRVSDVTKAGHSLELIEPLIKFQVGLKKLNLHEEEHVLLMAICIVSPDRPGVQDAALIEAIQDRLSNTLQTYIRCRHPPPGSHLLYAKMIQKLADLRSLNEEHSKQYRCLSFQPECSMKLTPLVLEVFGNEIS
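Reagent solutions, kept cold and dark, are dispensed first; compounds are then pinned in at 23 nl, plates briefly spun, and incubated 2 h at ambient temperature. Inhibition of VDR–SRC2-3 peptide binding is read by fluorescence polarization.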
WRN inhibitor: blocks human WRN helicase. actives 0.46% (n = 360,000). Q14191. WRN helicase unwinding, fluorescent forked duplex, kinetic. AID 651768. Potency, µM (series often up to 114 µM), without a hit: top-dose activity change, negative = inhibition, most hits filed as inhibitors; note: potency is the fitted concentration of half-maximal effect; % is set by controls: 0 for no effect and ±100 for the full control effect; nearly all actives have a fitted effect of over 55% in size
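Kinetic fluorescence helicase assay: unwinding of a quenched forked DNA duplex (100 nM final) with 2 mM ATP final raises red fluorescence (525/598 nm). Compounds sat 15 min at room temperature with 20 nM WRN beforehand.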
TCR act: T cell receptor activation | 330,000 tested, under 10 active | primary human leukocytes, anti-CD3, IL-2 HTRF, 48 h | Potency, µM (doses to about 9.22 µM), for the others: at the top dose activation of IL-2 secretion, most hits filed as activators; note: % of control where 0% means no effect
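HTRF read-out of IL-2 secretion: europium cryptate donor excited at 320nm, d2 acceptor emission at 665nm. Cells were primary human leukocytes incubated 48 hr with compounds and a-CD3 beads, supplying TCR signal only.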
FEN1 inhibitor: inhibitors of human flap endonuclease 1. Recombinant FEN1 flap cleavage, fluorescence, 15 min. Potency, µM (series often up to 114 µM), for the others: top-dose activity change, negative = inhibition, usual class: inhibitors. AID 588795. P39748. actives 0.35% (n = 390,000); note: potency is the fitted concentration of half-maximal effect; % is set by controls: 0 for no effect and ±100 for the full control effect; nearly all actives have a fitted effect of over 65% in size
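FEN1 at 10 nM, compound pretreatment for 15 min (room temperature), 50 nM final substrate to initiate; endpoint reads at 0 and 15 min; DMSO-only plates used as vehicle background.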
PI5P4Ka inh: blocks human PI5P4K alpha kinase activity; max response, %; PI5P4Kalpha enzyme, ADP-Glo luminescence, 60 min; active compounds read low; AID 652105; actives 1.2% (n = 330,000); active = max response of -50% or lower; inconclusive = between -30% and -50%; inactive = -30% or higher; note: value at the top dose of about 77 µM; % is set by controls: 0 for no effect and ±100 for the full control effect
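ADP-Glo luminescence end-point after a 60 min room-temperature kinase reaction. PI5P4Kalpha and substrate in HEPES pH 7.4 buffer with EGTA, 0.1% CHAPS and 5% DMSO; ATP at 5 microM final.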
PLK1 PBD inh: blocks phosphopeptide binding to human PLK1 polo-box domain. Potency, µM, without a hit: max response, negative = inhibition, hits mostly inhibitors. Plk1 PBD binding of FITC phosphopeptide, fluorescence polarization. P53350. actives 2.8% (n = 360,000); note: potency is the fitted concentration of half-maximal effect; series mostly up to about 57 µM; % is set by controls: 0 for no effect and ±100 for the full control effect; nearly all actives have a fitted effect of over 65% in size
* = called active by the depositor; ? = inconclusive; . = no result given; [ ] = another dose, or the depositor's remark. Unless noted, calls come from the whole dose curve; as a rule, active = well fitted curve in the direction sought with a large enough effect; inconclusive = small, poorly fitted or top-dose-only effect, or another doubt; inactive = no such curve, though single readings can be large; an effect the other way counts as inactive or inconclusive.

SMILES	VDR inh	WRN inhibitor	TCR act	FEN1 inhibitor	PI5P4Ka inh	PLK1 PBD inh
COc1ccc(C(=O)N2c3ccccc3C(C)(c3ccc(Cl)cc3)CC2(C)C)cc1 (stereo unspecified)	-3.4%	.	.	7.4%	.	.
O=C(c1ccco1)N1CCN(C(=O)c2cc(-c3ccccc3)nc3ccccc23)CC1	8.4%	-2.4%	-1.9%	-1.4%	-2.3	-16.1%
CCOC(=O)CCC(=O)O[C@H]1[C@H](O[C@@H]2[C@@H](C)[C@H](O[C@H]3C[C@@](C)(OC)[C@@H](O)[C@H](C)O3)[C@@H](C)C(=O)O[C@H](CC)[C@@](C)(O)[C@H](O)[C@@H](C)C(=O)[C@H](C)C[C@@]2(C)O)O[C@H](C)C[C@@H]1N(C)C	-9.4%	-6.8%	6.2%	17.3%	-0.1	-10.1%
N#CCCn1c(=O)c(-c2cccs2)nc2cnc(N3CCNCC3)nc21	-13.0%	.	.	.	.	.
COc1cc(/C=C2\N=C(C)OC2=O)cc(OC)c1OC	39.8µM*	-8.6%	2.8%	-4.0%	7.9	-11.2%
Cn1nc(C(C)(C)C)cc1N1C(=O)CCC1(C)C(=O)NC1CCCCC1 (stereo unspecified)	.	-0.9%	.	.	6.6	-6.1%
C=CC(=O)c1ccc(CCCCCC)cc1	39.8µM*	.	.	.	.	.
Cc1cc(N=Nc2c(O)c3ccccc3[nH]c2=O)ccc1N=Nc1ccc(C(=O)N(C)C)cc1	-10.4%	0.6%	5.7%	7.1%	-20.4	-1.4%
COc1ccc(C(=O)N/N=C/c2ccc(OC)c(COc3ccccc3)c2)cc1	-3.4%	-8.9%	2.2%	-2.6%	-1.8	2.1%
CCOC(=O)N1CCN(C(=O)CSc2nnc(-c3cc(OC)cc(OC)c3)o2)CC1	-0.6%	-3.9%	-5.0%	8.5%	8.2	1.9%
Cc1cc(Nc2ccc(Cl)cc2)nc(N)n1	-10.2%	1.5%	0.2%	-5.7%	-1.1	-0.7%
Cc1ccc(C(=O)Nc2cccnc2)cc1S(=O)(=O)N1CCCCC1	?	4.2%[57.1 µM]	2.4%	-1.1%	-21.3	16.8µM*
N#Cc1ccc(/C=C/C(=O)c2ccccc2)cc1	14.1µM*	-30.6%	-3.2%	-16.4%	4.2	-25.8%
CC1=C(c2ccc(C(C)C)cc2)S(=O)(=O)N=C1N1CCN(C(=O)c2ccco2)CC1	?	-10.0%	-2.3%	-2.8%	-5.7	26.7µM*
CCOC(=O)c1ccccc1NC(=O)N1CCN(Cc2cc(=O)n3nc(-c4ccccc4)sc3n2)CC1	9.6%	.	.	11.6%	.	.
COc1ccccc1/C=C/C(=O)c1ccccc1	79.4µM*	-5.9%	-0.5%	-25.3%	2.4	-12.3%
CC(C)(C)n1ncc2c(=O)n(Cc3cc(F)c(F)cc3Cl)cnc21	.	.	.	-16.0%	.	.
CSc1nc(N(C)CCO)c2sc3nc(-c4ccco4)c4c(c3c2n1)CCC4	?	22.4µM*	-1.7%	44.7µM*	.	23.8µM*
Cc1cccc2c1-c1sc(C(=O)N(C)c3cccc(Cl)c3)cc1CO2	-12.1%	.	.	-1.6%	.	.
CC(=O)c1sc2nsc(SCCN3CCCC3)c2c1N	-9.2%	?	-5.8%	-4.7%	?	7.52µM*
CCOC(=O)C1C(=O)CC(C)(O)C(C(=O)OCC)C1c1ccccc1 (stereo unspecified)	-6.1%	-2.2%	-1.3%[46.1 µM]	3.5%	3.7	2.8%
Cc1ccc2nc(N3C(=O)C(O)=C(C(=O)c4ccco4)C3c3ccc(C)o3)sc2c1 (stereo unspecified)	-29.2%	?	5.4%	-1.1%	-51.6*	13.4µM*
Cc1onc(-c2c(F)cccc2Cl)c1C(=O)NC1C(=O)N2C1SC(C)(C)C2C(=O)O (stereo unspecified)	10.1%	.	.	.	.	.
COC(=O)c1cccc(-n2c(C)cc(/C=C3\SC(=O)NC3=O)c2C)c1	.	-13.1%	.	.	-2.2	-28.0%
COc1ccc(/C=C2\N=C(c3ccccc3)N(c3ccc(C(=O)O)cc3)C2=O)cc1OC	-121.8%	-13.4%	7.4%	-11.9%	8.0	-10.1%
SMILES	VDR inh	WRN inhibitor	TCR act	FEN1 inhibitor	PI5P4Ka inh	PLK1 PBD inh
Cc1ccc(NC(=O)C2(c3ccccc3)CCOCC2)cc1	-15.4%	-0.5%	-8.8%	-1.5%	?	26.7µM*
CC(C)(C)OC(=O)NC(CC(=O)OCc1ccccc1)C(=O)O (stereo unspecified)	-5.5%	3.5%	3.8%	18.0%	-0.8	-12.0%
CCOC(=O)c1cc(C)[nH]c(=S)c1C#N	-2.6%	-18.6%	6.0%	-1.5%	?	26.7µM*
C/C(=N\OCc1nc2ccccc2c(=O)n1/N=C/c1cc(C)cc([N+](=O)[O-])c1O)c1ccccc1	-24.8%	4.1%	-1.6%	-15.8%	-0.1	-2.3%
C=CCn1c(SCC(=O)Nc2ccc(N(C)C)cc2)nnc1-c1cccc(C)c1	89.1µM*	-27.5%	-1.2%	-7.4%	-14.7	-9.7%
CN1/C(=C\C(=O)COC(=O)CNC(=O)c2ccc3ccccc3c2)C(C)(C)c2ccccc21	-28.4%	-18.6%	-1.7%[46.1 µM]	-32.6%	-13.6	18.9µM*
CC1CCCCC1NC(=O)CSc1ccsc1[N+](=O)[O-] (stereo unspecified)	-5.1%	-17.4%	4.0%	5.6%	-2.5	-6.2%
Cc1cccc(N2C(S)=C(C#N)C(=O)NC2c2cccs2)c1 (stereo unspecified)	50.1µM*	-8.4%	-1.0%[46.1 µM]	5.0%	-16.1	?
CCCC(=O)Nc1sc(Cc2ccccc2)c(C)c1C(N)=O	?	1.3%	7.2%	-18.5%	-9.0	5.32µM*
CCOc1ccc(Cc2n[nH]c(=S)n2N)cc1	-8.9%	1.2%	-3.8%	2.1%	4.5	?
O=C(OCc1ccccc1)N1CCN(/[N+]([O-])=N/Oc2ccc([N+](=O)[O-])cc2[N+](=O)[O-])CC1	.	.	.	-4.0%	.	.
CC(=O)Nc1cccc(C(=O)OCC(=O)c2ccc(S(=O)(=O)N3CCCCC3)cc2)c1	-14.0%	5.4%	2.9%	?	-21.4	-29.8%
O=c1cc(CSc2nnc3ccccn23)c2c(ccc3ccccc32)o1	-10.7%	-2.1%	0.4%[46.1 µM]	-10.3%	-8.9	42.3µM*
CC1Cc2cc(S(=O)(=O)CCC(=O)NC3CCCCC3)ccc2N1C(=O)C1CC1 (stereo unspecified)	-0.8%	3.2%	0.0%	18.1%	0.9	1.3%
N#CC(C#N)=C1C=CC=CN1/C(=C\c1ccccc1Cl)C(=O)c1ccccc1	?	50.1µM*	0.0%	-11.3%	-21.4	1.68µM*
CCOc1cc(CNc2ccc(O)cc2)ccc1OCc1ccc(Cl)cc1Cl	31.6µM*	?	2.6%	-13.2%	-7.0	-21.2%
CC(=O)c1cc(-c2ccc(F)cc2)n(CCC(=O)NC2CCCCC2)c1C	10.6%	.	.	3.6%	.	.
C/C(=N\NC(=O)c1cccc(N/N=C(\C)c2ccco2)c1)c1ccco1	0.0%	-6.7%[11.6 µM]	-3.3%	-20.1%	-85.6*	-20.2%
Cc1nc(-c2ccc3c(c2)OCCO3)cs1	-2.0%	-5.7%	.	-8.4%	7.5	29.9µM*
O=C(O)C1CC(=O)N(Cc2ccc(F)cc2)C1 (stereo unspecified)	-12.1%	9.3%	1.7%	-2.4%	4.6	26.7µM*
Cn1c(=O)[nH]c(Nc2ccc(F)cc2)c([N+](=O)[O-])c1=O	8.9%	-6.4%	0.5%[46.1 µM]	-6.9%	-60.3*	1.5%
COc1cccc(C2CC(=O)N3CN(c4ccccc4F)CSC3=C2C#N)c1 (stereo unspecified)	44.7µM*	3.1%	5.9%	?	-73.6*	-11.5%
CC(C)c1ccc(C(=O)CSc2ncn[nH]2)cc1	79.4µM*	-9.1%	-11.7%	-16.7%	.	29.9µM*
